Screening results: PubChem, Sanford-Burnham Center for Chemical Genomics
H9c2 protect = protects H9c2 cardiomyocytes from peroxide injury; H2O2 injury protection, ATPLite, 2 h; protection from H2O2 cell death, % at 20 µM; AID 588492; 360,000 compounds, 0.63% hits;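 active = compounds giving at least 50% protection of heart cells from peroxide-induced death in the single-dose screen, raw or plate-pattern-corrected value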
NadD block = blocks S. aureus nicotinate mononucleotide adenylyltransferase; inhibition, % at 20 µM; 360,000 compounds, 0.78% hits; purified NadD enzyme, colorimetric absorbance read-out; in the data active = inhibition above about 26%
PfG6PD inh = PfG6PD (Plasmodium falciparum) enzyme inhibition; PfGluPho enzyme, NADPH resazurin-diaphorase fluorescence; inhibition, % at 20 µM; 350,000 compounds, 0.78% hits;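 active = inhibition reaching at least a set limit at 20 µM in the primary screen, cut at about 59% in these data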
APOBEC3A inh = inhibitors of human APOBEC3A DNA deaminase; P31941; recombinant A3A, FAM/TAMRA ssDNA deamination fluorescence; inhibition, % at 20 µM; 330,000 compounds, 0.41% hits; AID 493011;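 active = at least 40% inhibition at 20 µM here, with at most 30% in a related deaminase screen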
Target sequence (P31941 whole entry, looked up): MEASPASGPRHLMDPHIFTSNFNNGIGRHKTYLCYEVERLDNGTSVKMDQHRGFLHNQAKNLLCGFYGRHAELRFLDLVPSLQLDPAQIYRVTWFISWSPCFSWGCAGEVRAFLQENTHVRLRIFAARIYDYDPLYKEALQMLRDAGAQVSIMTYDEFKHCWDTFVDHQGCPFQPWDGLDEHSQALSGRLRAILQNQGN
H9c2 TAG inh = triacylglycerol accumulation inhibition; H9c2 cells, Nile Red lipid (TAG) fluorescence; cells loaded with 200 µM oleic acid; inhibition, % at 12.5 µM; 230,000 compounds, 0.66% hits; AID 651582;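 active = pattern-corrected inhibition of lipid staining of at least 50% with the nuclear-stain viability signal not falling by more than 50%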
APOBEC3G inh = APOBEC3G (human) deaminase inhibition; Q9HC16; recombinant A3G, ssDNA deamination FAM/TAMRA fluorescence; inhibition, % at 20 µM; 330,000 compounds, 0.28% hits; AID 493012;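 active = inhibition of at least 40% at 20 µM, with no more than 30% in the related APOBEC3A deaminase screen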
Target sequence (Q9HC16 whole entry, looked up): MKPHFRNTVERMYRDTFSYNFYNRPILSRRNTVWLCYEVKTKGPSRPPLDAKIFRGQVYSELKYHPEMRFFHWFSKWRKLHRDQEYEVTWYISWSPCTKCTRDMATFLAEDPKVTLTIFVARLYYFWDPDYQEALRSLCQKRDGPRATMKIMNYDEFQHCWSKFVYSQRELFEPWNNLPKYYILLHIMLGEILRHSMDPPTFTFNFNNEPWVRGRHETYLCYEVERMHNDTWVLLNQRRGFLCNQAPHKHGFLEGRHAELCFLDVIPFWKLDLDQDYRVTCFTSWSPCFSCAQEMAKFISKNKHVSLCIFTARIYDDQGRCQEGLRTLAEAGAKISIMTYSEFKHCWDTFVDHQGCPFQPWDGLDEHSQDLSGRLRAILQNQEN
Hits are given with their value. The list is not random: actives were taken first. Their share in the collection is about 2.9%.

CCCC(NC(=O)CCc1c(C)c2cc3c(-c4ccccc4)coc3cc2oc1=O)C(=O)O (stereo not drawn) was read as H9c2 protect inactive, NadD block inactive, PfG6PD inh inactive, APOBEC3A inh inactive and APOBEC3G inh inactive.
Screening Cc1ccc(/C=N/NC(=O)CSc2nc3ccccc3s2)o1 returned H9c2 protect inactive, NadD block inactive, PfG6PD inh inactive, APOBEC3A inh inactive and APOBEC3G inh inactive.
CSC1=NSC2=NC(=O)/C(=C/c3coc4ccccc4c3=O)C(=N)N12 was read as H9c2 protect inactive, NadD block inactive, PfG6PD inh inactive and H9c2 TAG inh inactive.
For O=Nc1c(O)c2ccccc2c2ccccc12 the results were H9c2 protect inactive, NadD block inactive, PfG6PD inh inactive and H9c2 TAG inh 99.
COc1ccc2nc(C)cc(SCC(=O)N/N=C/c3ccc(O)cc3O)c2c1 was read as H9c2 protect 52, NadD block inactive, PfG6PD inh inactive, APOBEC3A inh inactive and APOBEC3G inh inactive.
For Cc1cc(Cl)ccc1-c1cc2nc(NCCCN(C)C)n(C)c(=O)c2s1 the results were H9c2 protect inactive, NadD block inactive and H9c2 TAG inh inactive.
`C/C(=N\NC(=O)C12CCC(C)(C(=O)O1)C2(C)C)c1ccccc1O` (stereo not drawn) gave H9c2 protect inactive, NadD block inactive, PfG6PD inh inactive, APOBEC3A inh inactive, H9c2 TAG inh 52.5 and APOBEC3G inh inactive.
`CC(C)COc1ccc(-c2nn(-c3ccccc3)cc2/C=C2/SC(=S)N(CC(=O)O)C2=O)cc1` gave H9c2 protect inactive, NadD block inactive, PfG6PD inh inactive, APOBEC3A inh inactive, H9c2 TAG inh inactive and APOBEC3G inh inactive.
`O=C(N=Nc1c(O)[nH]c2ccc(Br)cc12)c1cc(-c2cccc3ccccc23)n[nH]1` gave H9c2 protect inactive, NadD block 39, PfG6PD inh inactive, APOBEC3A inh inactive, H9c2 TAG inh inactive and APOBEC3G inh inactive.
O=C1Cc2c([nH]c3ccc([N+](=O)[O-])cc23)-c2ccccc2N1 was read as H9c2 protect inactive, NadD block inactive, PfG6PD inh inactive and H9c2 TAG inh inactive.
Screening COc1ccc(-c2cc(=O)oc3c(C)c(O)c(CN(C)C)cc23)cc1 returned H9c2 protect 70.1, NadD block inactive, PfG6PD inh inactive, APOBEC3A inh inactive, H9c2 TAG inh inactive and APOBEC3G inh inactive.
Screening O=C(Cn1[nH]c(=O)c2ccccc2c1=O)N1CCN(S(=O)(=O)c2ccc(Cl)cc2)CC1 returned H9c2 protect 74.1, NadD block inactive, PfG6PD inh inactive, APOBEC3A inh inactive, H9c2 TAG inh inactive and APOBEC3G inh inactive.
For COc1ccc(/C=C2\SC(=O)N(CC(=O)Nc3ccc(O)cc3)C2=O)cc1OC the results were H9c2 protect inactive, NadD block inactive, PfG6PD inh inactive, APOBEC3A inh inactive and APOBEC3G inh inactive.
Screening Cc1cnc(C(=O)OCC(=O)NC(C)c2ccccc2)cn1 (stereo not drawn) returned H9c2 protect inactive, NadD block inactive, PfG6PD inh inactive, APOBEC3A inh inactive, H9c2 TAG inh inactive and APOBEC3G inh inactive.
COc1ccc(C2=NN(C(=O)c3ccco3)C(c3cccs3)C2)cc1OC (stereo not drawn) was read as H9c2 protect inactive, NadD block inactive, PfG6PD inh inactive and H9c2 TAG inh inactive.
CCN1C(=O)N[C@@H](c2cccc(C(F)(F)F)c2)C(C(=O)OC)=C1C was read as H9c2 protect inactive, NadD block inactive, PfG6PD inh inactive, APOBEC3A inh inactive, H9c2 TAG inh inactive and APOBEC3G inh inactive.
`O=C1Nc2cnc(Cl)nc2Nc2ccccc21` gave H9c2 protect 56 and NadD block inactive.
CN1CCN(c2cc(N3CCN(C(=O)c4ccco4)CC3)c3c4c(onc24)-c2ccccc2C3=O)CC1 was read as H9c2 protect inactive, NadD block 34, PfG6PD inh 74, APOBEC3A inh inactive and APOBEC3G inh inactive.
For COc1ccc(/C=N\NC(=O)c2cc(O)c(O)c(O)c2)cc1CN1CCN(c2ccc(F)cc2)CC1 the results were H9c2 protect inactive, NadD block 41 and PfG6PD inh inactive.
Screening O=S(=O)(Nc1cccc(-c2ccc(N3CCCCCC3)nn2)c1)c1ccc(F)cc1 returned H9c2 protect inactive, NadD block inactive, PfG6PD inh inactive, APOBEC3A inh inactive and APOBEC3G inh inactive.
`O=c1cc(N2CCCCCC2)[nH]c(=O)n1-c1ccccc1Cl` gave H9c2 protect inactive, NadD block inactive, PfG6PD inh inactive, APOBEC3A inh inactive and APOBEC3G inh inactive.
COc1ccc(/C=N/NC(=O)c2cccnc2)cc1O was read as H9c2 protect inactive, NadD block inactive, PfG6PD inh inactive, APOBEC3A inh inactive, H9c2 TAG inh inactive and APOBEC3G inh inactive.
Screening CC(=O)c1ccccc1OCCCN1CCCCC1 returned H9c2 protect 52.6, NadD block inactive, PfG6PD inh inactive, APOBEC3A inh inactive, H9c2 TAG inh inactive and APOBEC3G inh inactive.
`CCN1C(N(C)CCc2c[nH]c3ccccc23)=N[C@@H](c2cccc(C(F)(F)F)c2)C(C(=O)OC)=C1C` gave H9c2 protect inactive, NadD block inactive, PfG6PD inh inactive, APOBEC3A inh inactive, H9c2 TAG inh 111.8 and APOBEC3G inh inactive.
CC(On1c(-c2ccccc2)nc2ccc(Cl)cc21)C(=O)O (stereo not drawn) was read as H9c2 protect inactive, NadD block inactive, PfG6PD inh inactive, APOBEC3A inh inactive, H9c2 TAG inh inactive and APOBEC3G inh inactive.
For COC(=O)c1cc2ccc(OC)cc2c2cc(OC)c(OC)cc12 the results were H9c2 protect 55.1, NadD block inactive, PfG6PD inh inactive, APOBEC3A inh inactive, H9c2 TAG inh inactive and APOBEC3G inh inactive.
CCOC(=O)c1c(C)[nH]c(C)c1C(=O)COc1ncnc2cc([N+](=O)[O-])ccc12 was read as H9c2 protect 65, NadD block inactive, PfG6PD inh inactive, APOBEC3A inh inactive, H9c2 TAG inh inactive and APOBEC3G inh inactive.
`COc1ccc(CNc2nn3c(-c4cccc(C(=O)N(C)C)c4)cnc3s2)cc1` gave H9c2 protect 76, NadD block inactive and H9c2 TAG inh inactive.
For COc1ccc(-c2cn3cccnc3n2)cc1NC(=O)c1ccc(Br)o1 the results were H9c2 protect 58, NadD block inactive, PfG6PD inh inactive, APOBEC3A inh inactive and APOBEC3G inh inactive.
COc1cc(/C=C/c2ccc3cccc(O)c3n2)cc(Br)c1OC was read as H9c2 protect 80, NadD block inactive, PfG6PD inh inactive, APOBEC3A inh inactive and APOBEC3G inh inactive.
COc1cc(-c2cc(C(=O)Nc3ccc(S(=O)(=O)NCc4ccco4)cc3)c3ccccc3n2)cc(OC)c1OC was read as H9c2 protect 61, NadD block inactive, PfG6PD inh inactive, APOBEC3A inh inactive and APOBEC3G inh inactive.
Screening CCCNC(=O)C1(C)CCCN(Cc2ccccc2-c2ccccc2)C1 (stereo not drawn) returned H9c2 protect inactive, NadD block inactive and H9c2 TAG inh inactive.
O=C(Nc1ccccc1)c1cc2ccccc2c(=O)s1 was read as H9c2 protect inactive, NadD block inactive, PfG6PD inh inactive, APOBEC3A inh inactive and APOBEC3G inh inactive.
